Reference: PubChem BioAssay AID488847 (NMMLSC, 2010)
Hit rate of the full screen: of about 330,000 compounds, about 1,900 (0.58%) were called active.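 The calls were made as follows: active = inhibition of aptamer binding above 40%, roughly 3 SD of noise, on plates passing a quality check; inactive = the rest.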 The full list was thinned out, with actives kept by preference.

These compounds were tested against Beta-adrenergic receptor kinase 1 (Homo sapiens) (UniProt P25098) (assay: compounds blocking aptamer binding on GRK2 – biochemical, human GRK2, bead flow cytometry, HTS, primary screen (AID 488847;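 also: median bead fluorescence of bound FAM aptamer so fluorescent compounds give negative values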)). Details: FAM-aptamer displacement from GRK2, at 10 µM, active compounds read high.
Beta-adrenergic receptor kinase 1 (Homo sapiens), sequence (P25098 whole entry, looked up): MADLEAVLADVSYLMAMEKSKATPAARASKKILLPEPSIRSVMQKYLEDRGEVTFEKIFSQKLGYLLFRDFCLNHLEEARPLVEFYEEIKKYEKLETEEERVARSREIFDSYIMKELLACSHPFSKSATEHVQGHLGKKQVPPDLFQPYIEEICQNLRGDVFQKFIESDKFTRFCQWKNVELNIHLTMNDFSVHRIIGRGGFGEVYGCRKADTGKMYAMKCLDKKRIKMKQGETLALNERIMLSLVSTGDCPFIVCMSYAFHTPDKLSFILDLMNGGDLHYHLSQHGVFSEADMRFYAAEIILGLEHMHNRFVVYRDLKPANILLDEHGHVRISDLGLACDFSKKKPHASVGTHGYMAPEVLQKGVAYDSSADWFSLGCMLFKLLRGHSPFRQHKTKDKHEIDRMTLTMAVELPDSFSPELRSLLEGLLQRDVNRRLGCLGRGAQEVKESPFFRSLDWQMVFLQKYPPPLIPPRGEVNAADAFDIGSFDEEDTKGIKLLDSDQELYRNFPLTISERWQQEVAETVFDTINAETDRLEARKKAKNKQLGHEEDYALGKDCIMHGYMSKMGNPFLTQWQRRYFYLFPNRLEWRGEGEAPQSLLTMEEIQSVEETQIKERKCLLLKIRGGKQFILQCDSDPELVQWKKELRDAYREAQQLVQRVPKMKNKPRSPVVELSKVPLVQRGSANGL

Inhibition of aptamer binding, active:
COc1ccc(Nc2nc(-c3cccnc3)nc3ccccc23)cn1 60%
CCN1/C(=C/c2ccc3ccc(C)cc3[n+]2CC)Sc2ccccc21 94%
CCCCn1nc(C(=O)OCC(=O)Nc2sccc2C(N)=O)c2ccccc2c1=O 84%
CC(=O)c1ccc(OCC(O)CN2CCN(S(=O)(=O)c3cccc(Br)c3)CC2)cc1 (stereo not drawn) 88%
CCN1C(=O)[C@H]2[C@@H](c3ccc(-c4ccc(OC)cc4)cc3)N[C@@](Cc3ccccc3)(C(=O)OC)[C@H]2C1=O 43%

Inhibition of aptamer binding, inactive:
O=S(=O)(c1ccc(NC(=S)NN=C(C2CC2)C2CC2)cc1)N1CCOCC1 1%
CCOc1ccc(-n2c(SCC(=O)OC)nc3sc4c(c3c2=O)CCN(C)C4)cc1 1%
c1ccc(CC2CCN(c3nc4ccccc4n4cnnc34)CC2)cc1 0%
C/C=C\C=C\C(=O)N1CC2(CC(c3cccc(NC(=O)/C(C)=C\C)c3)=NO2)C[C@H]1C(N)=O (stereo partly drawn) 1%
COCCN(C(=O)c1ccccc1F)c1c(N)n(Cc2ccccc2)c(=O)[nH]c1=O 2%
CCn1nc(NC(=O)c2ccco2)c2cc3ccc(C)cc3nc21 0%
O=C(NCc1cccc(Cl)c1)C1CCC(=O)N(C2CC2)C1 (stereo not drawn) 30%
OC(COc1ccc(Br)cc1)CN1CCCC1 (stereo not drawn) 0%
COc1ccc(C(=O)CCC(=O)Nc2ccc(Cl)cc2)cc1 1%
COCCn1c(N)c(N(Cc2ccccc2)C(=O)C2CCCCC2)c(=O)[nH]c1=O 0%
CN(C(=O)c1cccc([N+](=O)[O-])c1)c1ccccc1C(=O)NCc1ccccc1 1%
CCOc1cc2[nH]c(=S)n(Cc3ccc(C(=O)N4CCN(C)CC4)cc3)c(=O)c2cc1OCC 0%
Fc1ccc(CNc2nc3ccccc3n3nnnc23)cc1 2%
Cc1nn2cc(-c3ccc(Cl)cc3)cnc2c1Br 4%
Cc1cc(OCC(=O)N(C)c2c(N)n(Cc3ccccc3)c(=O)[nH]c2=O)c(C(C)C)cc1Cl 1%
CCOC(=O)c1cc2c(ccn2C)n1CC(=O)N1CCC(C)CC1 1%
Cc1nn(Cc2ccc(Cl)c(Cl)c2)c(C)c1NC(=O)c1cc(C2CC2)on1 0%
CC(C)=C(NC(=O)c1ccco1)C(=O)NCCc1nc2ccccc2[nH]1 0%
O=C(O)C1CCN(C(=O)OCc2ccccc2)CC1 0%
Cc1ccc(S(=O)(=O)N2CCN(CC(=O)N/N=C/c3cc([N+](=O)[O-])ccc3Cl)CC2)cc1 0%
CCOC(=O)C1CCCN(CCSc2ccc(C)cc2)C1 (stereo not drawn) 0%
CC1=CC(C)(C)NC(=S)N1NC(=O)c1ccccc1Cl 1%
O=C(NCc1ccccc1)[C@H]1C[C@@H]1[C@H](NP(=O)(c1ccccc1)c1ccccc1)c1ccccc1 0%
